Measurements as given in PubChem BioAssay (NCATS).
“And” between values parts separate entries of the source, which are not always exact repeats. Equal values may be shown once. Inconclusive results are not listed. Some structures have more than one record in an assay (separate samples or runs), and their calls can disagree. Values without a mark were called inactive. The source made the active and inactive calls. Calls follow the shape of the dose curve; as a rule, active = well fitted inhibition curve with a large enough effect; inconclusive = small, poorly fitted or top-dose-only effect; inactive = flat fitted curve, though single readings scatter.

test system: HaCat; assay: Cytotoxic Profiling of Annotated Libraries Using Quantitative High-Throughput Screening (AID 1296008); conditions: Five cell lines viability, CellTiter-Glo ATP luminescence, 48-72 h; max response: hits give low values; also: nearly all actives have a fitted effect of over 60% in size
Text: Cell-based phenotypic screening is a commonly used approach to discover biological pathways, novel drug targets, chemical probes and high-quality hit-to-lead molecules. Many hits identified from high-throughput screening campaign are ruled out through a series of follow-up potency, selectivity/specificity, and cytotoxicity assays. Prioritization of molecules with little or no cytotoxicity for a more in-depth downstream evaluation influence the future direction of projects, so cytotoxicity profiling of the screening libraries at early stage is essential for increasing the likelihood of candidate success. […] For the annotated library, we also examined the primary targets and mechanistic pathways regularly associated with cell death. To our knowledge, this is the first study to use high-throughput screening to profile large libraries for cytotoxicity assessment in both normal and cancer cell lines. In summary, the results generated here constitutes a valuable resource for the scientific community and provides insight on identifying cytotoxic compounds with particular mechanisms of action, and prioritizing compounds with suitable cytotoxicity profile for further evaluation.
A pintool (Kalypsys) was used to transfer 23 nL of compound solution to the 1536-well assay plates. After 48 or 72 hr incubation at 37 degree Celsius, 5% CO2 and 95% humidity, 2.5 uL of CellTiter-Glo (Promega) was dispensed into each well using a dispenser (Aspect Automation, St. Paul, MN) with solenoid valves (Lee Valves, Westbrook CT). Plates were left at room temperature for 10 min before imaging the ATP-coupled luminescence using a ViewLux microplate imager (PerkinElmer, Waltham, MA).
% is scaled to controls: 0 for no effect and ±100 for the full control effect; potency is read from the fitted curve at half-maximal effect.

Q: For `CCCc1nn(C)c2c(=O)[nH]c(-c3cc(S(=O)(=O)N4CCN(C)CC4)ccc3OCC)nc12`, which max response is on record?
A: -6.49% and -10.8%

Q: For `OC(CN1CCC(Cc2ccc(F)cc2)CC1)c1ccc(Cl)cc1` (stereo not given), which max response is on record?
A: 0.0814%

Q: What about the outcome of the same compound?
A: inactive

Q: What does the source list for `OC(CCN1CCCCC1)(c1ccccc1)C1CC2C=CC1C2` (stereo not given)?
A: outcome: inactive; max response: -0.0685%

Q: Which results are given for `O=c1[nH]cnc2[nH]ncc12`?
A: outcome: inactive; max response: 0.897%

Q: How did the max response turn out when `O=C(Nc1ccc(F)c(C(F)(F)F)c1)Nc1nnc(-c2ccncc2)s1` was run?
A: 2.71%

Q: What about the outcome of the same compound?
A: inactive

Q: How did the max response turn out when `CCCS(=O)(=O)Nc1ccc(F)c(C(=O)c2c[nH]c3ncc(-c4ccc(Cl)cc4)cc23)c1F` was run?
A: -13.3%

Q: Which outcome does the source give for `CNC(=O)c1ccc(N2C(=S)N(c3ccc(C#N)c(C(F)(F)F)c3)C(=O)C2(C)C)cc1F` here?
A: inactive

Q: `CCCC(CCC)C(=O)O` was tested. Which outcome did it give?
A: inactive

Q: And the max response?
A: 2.57%

Q: Which Potency does the source give for `Cn1c(=O)c(F)c(Nc2ccc(I)cc2F)c2c(=O)n(C[C@@H](O)CO)cnc21` here?
A: 833 nM (active)

Q: Which max response does the source give for `O=c1ncn2nc(Sc3ccc(F)cc3F)ccc2c1-c1c(Cl)cccc1Cl` here?
A: -4.37%

Q: Which max response does the source give for `Cc1cccc(-c2nn(C(=S)Nc3ccccc3)cc2-c2ccnc3ccccc23)n1` here?
A: -21.4%

Q: `Cc1ccccc1C(C(=O)NC1CCCC1)N(C(=O)Cn1cnc2ccccc21)c1cccc(F)c1` (stereo not given) was tested. Which outcome did it give?
A: inactive

Q: For `CO[C@@H]1[C@H](N(C)C(=O)c2ccccc2)C[C@H]2O[C@]1(C)n1c3ccccc3c3c4c(c5c6ccccc6n2c5c31)C(=O)NC4`, which Potency is on record?
A: 3720 nM (active)

Q: Which outcome does the source give for `COc1ccc(-c2oc3cc(OC)ccc3c2C(=O)c2ccc(C#N)cc2)cc1` here?
A: inactive

Q: Which max response does the source give for `Cc1cnc(Nc2ccc(OCCN3CCCC3)cc2)nc1Nc1cccc(S(=O)(=O)NC(C)(C)C)c1` here?
A: 2.79%

Q: What about the Potency of the same compound?
A: 5800 nM (active)

Q: How did the outcome turn out when `COc1cc(Oc2ccnc3cc(OC)c(OC)cc23)ccc1NC(=O)NC(C)c1nccs1` (stereo not given) was run?
A: inactive

Q: With `CCOc1cc(N2CCC(O)CC2)ccc1Nc1ncc2c(n1)N(C)c1ccccc1C(=O)N2C` as the compound, how does the max response read?
A: 2.41%

Q: For `Cc1ccc(-n2nc(C(C)(C)C)cc2NC(=O)Nc2ccc(OCCN3CCOCC3)c3ccccc23)cc1`, which outcome is on record?
A: inactive

Q: What about the max response of the same compound?
A: -3.92%

Q: With `Cc1csc(NC(=O)c2sc3nc4c(c(C(F)(F)F)c3c2N)CCC4)n1` as the compound, how does the max response read?
A: -0.44%

Q: What about the outcome of the same compound?
A: inactive

Q: `CCn1c(-c2nonc2N)nc2cnc(Oc3cccc(NC(=O)c4ccc(OCCN5CCOCC5)cc4)c3)cc21` was tested. Which max response did it give?
A: -18.5%

Q: `NCCc1ccc(O)c(O)c1` was tested. Which max response did it give?
A: 2.7%

Q: What about the outcome of the same compound?
A: inactive

Q: Which Potency does the source give for `Cc1ccnc(NS(=O)(=O)c2ccc(NC(=O)Nc3ccc(S(=O)(=O)Nc4nccc(C)n4)cc3)cc2)n1` here?
A: 1480 nM (active)

Q: And the max response?
A: -9.99%

Q: With `Cn1cc(-c2ccc3nnc(C(F)(F)c4ccc5ncccc5c4)n3n2)cn1` as the compound, how does the max response read?
A: -1.46%

Q: How did the max response turn out when `CNCc1ccc(-c2[nH]c3cc(F)cc4c3c2CCNC4=O)cc1` was run?
A: 4.8%

Q: What about the outcome of the same compound?
A: inactive

Q: With `CCOc1cc(C=C2C(=O)N(c3ccccc3)N=C2C)cc(Cl)c1OCC(=O)OC` as the compound, how does the outcome read?
A: inactive

Q: For `CCOC(=O)C1=C[C@]2(CC)CCCN3CCc4c(n1c1ccccc41)[C@@H]32`, which max response is on record?
A: -26.7% and -18%

Q: With `CNC[C@H](O)c1cccc(O)c1` as the compound, how does the max response read?
A: -21.3%

Q: What about the outcome of the same compound?
A: inactive

Q: With `COc1ccc(CCN2CCN(CCCc3ccccc3)CC2)cc1OC` as the compound, how does the outcome read?
A: inactive
